Assay results as given in PubChem BioAssay (NCI).
This is part of a sample that, as a whole, favours compounds with a hit. Of some 79,000 tested, about 15% had one in any assay. Values without a mark were called inactive. Activity calls are given as the source filed them. Cut-off read from the data, not from the text of the source: active = growth inhibition above about 70%; inactive = the rest.

Key:
[1] = NCI Yeast Anticancer Drug Screen. Data for the rad50 strain (AID 155);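 note: 0% = growth of vehicle-only cultures of the same strain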; settings: S. cerevisiae rad50 strain growth inhibition, hits give high values
Outline: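 DNA repair mutant yeast, compound exposure, growth read-out; inhibition is taken relative to vehicle.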

[2] = NCI Yeast Anticancer Drug Screen. Data for the mec2-1 strain (AID 157); settings: S. cerevisiae mec2-1 strain, hits give high values
Outline: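 Vehicle-treated cultures served as reference for growth inhibition of compound-exposed mec2-1 yeast.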

[3] = NCI Yeast Anticancer Drug Screen. Data for the sgs1 mgt1 strain (AID 161);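 note: 0% = growth of cultures given vehicle only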; settings: S. cerevisiae sgs1 mgt1 strain, hits give high values
Outline: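 Test agents were incubated with a DNA-repair-mutant yeast strain. Growth was then read and compared against vehicle-treated controls.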

[4] = NCI Yeast Anticancer Drug Screen. Data for the cln2 rad14 strain (AID 165);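 note: 0% = growth equal to vehicle treated cultures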; settings: S. cerevisiae cln2 rad14 strain, hits give high values
Outline: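 Each compound was tested on cln2 rad14 yeast. Inhibition of growth was calculated against vehicle-exposed controls.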

[5] = NCI Yeast Anticancer Drug Screen. Data for the bub3 strain (AID 167); settings: S. cerevisiae bub3 mutant strain, hits give high values
Outline: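 In this screen, a yeast mutant lacking normal mitotic checkpoint function is challenged with compound. Relative growth versus vehicle gives the inhibition value.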

[6] = NCI Yeast Anticancer Drug Screen. Data for the mlh1 rad18 strain (AID 175); settings: S. cerevisiae mlh1 rad18 strain growth inhibition, hits give high values
Outline: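 Vehicle-treated cultures served as the reference for growth inhibition in a yeast strain carrying DNA damage repair alterations exposed to each compound.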

[7] = at 5.0 µM (retest, dose inferred, filed as 0.5)
[8] = at 50.0 µM (retest, dose inferred, filed as 5.0)

SMILES | growth inhibition [1, 7] | growth inhibition [1, 8] | growth inhibition ([1]; at 50.0 µM) | growth inhibition [2, 7] | growth inhibition [2, 8] | growth inhibition ([2]; at 50.0 µM) | growth inhibition [3, 7] | growth inhibition [3, 8] | growth inhibition ([3]; at 50.0 µM) | growth inhibition [4, 7] | growth inhibition [4, 8] | growth inhibition ([4]; at 50.0 µM) | growth inhibition [5, 7] | growth inhibition [5, 8] | growth inhibition ([5]; at 50.0 µM) | growth inhibition [6, 7] | growth inhibition [6, 8] | growth inhibition ([6]; at 50.0 µM)
Cc1nc2c(Cl)nc(Cl)nc2s1 | -10% | 98% (active) | 98.5% (active) | 35% | 98% (active) | 98.5% (active) | 20% | 97% (active) | 98.7% (active) | -8% | 97% (active) | 95.5% (active) | 15% | 98% (active) | 98.3% (active) | 23% | 97% (active) | 98.2% (active)
COc1ccc2ccnc(Cc3ccc(OCc4ccccc4)c(OC)c3)c2c1 | 42% | 42% | 89.5% (active) | 27% | 27% | 87.3% (active) | 28% | 28% | 89.7% (active) | 12% | 12% | 87% (active) | 28% | 28% | 86.5% (active) | 29% | 29% | 86% (active)
NC(=O)CC1CCC(c2ccccc2)CC1 (stereo not given) | -1% | -59% | 44% | -6% | -23% | 6.95% | -1% | -14% | 77.3% (active) | 2% | -8% | -47.6% | -12% | -53% | 12.7% | 0% | -31% | 41.8%
c1ccc2c(c1)N=c1ccccc1=P21c2ccccc2Nc2ccccc21 | 89% (active) | 99% (active) | 87.3% (active) | 93% (active) | 99% (active) | 90.9% (active) | 84% (active) | 99% (active) | 87.8% (active) | 85% (active) | 99% (active) | 89.5% (active) | 97% (active) | 99% (active) | 89.8% (active) | 92% (active) | 99% (active) | 83.2% (active)
COc1ccc2c(c1)sc(/C=C/c1ccc(O)c3ncccc13)[n+]2C | 12% | 88% (active) | 92.3% (active) | 49% | 92% (active) | 93.6% (active) | -53% | 94% (active) | 92% (active) | 3% | 86% (active) | 90.3% (active) | 19% | 86% (active) | 89.9% (active) | 62% | 92% (active) | 92.4% (active)
COC1OC2=CCC3C(=O)NC(=O)C3C2[C@H](OCc2ccccc2)C1OCc1ccccc1 (stereo not given in full) | 11% | 99% (active) | 98.4% (active) | -13% | 99% (active) | 99.7% (active) | 11% | 99% (active) | 98.8% (active) | 0% | 99% (active) | 93.5% (active) | 2% | 97% (active) | 98.8% (active) | 4% | 98% (active) | 98.9% (active)
COc1ccc(-c2c(C#N)cc(OC)c(OC)c2OC)c(C=O)c1 | 2% | 24% | 43.4% | -5% | 29% | 31.8% | -19% | 62% | 40.9% | 0% | 11% | 80.2% (active) | -3% | 26% | 75% (active) | 11% | 57% | 76.3% (active)
CCC[CH2][Ge]([CH2]CCC)([CH2]CCC)[O]C(=O)CC(=O)c1ccccc1 | 10% | 62% | 53.3% | -3% | 65% | 45.1% | 6% | 41% | 32.2% | 1% | 20% | 43.5% | -17% | 27% | 79.5% (active) | -1% | 46% | 67.4%
O/N=C(/Cc1nc2cc(Cl)c(Cl)cc2nc1C/C(=N/O)c1ccncc1)c1ccncc1 | 5% | 65% | 82.2% (active) | 11% | 77% (active) | 87.6% (active) | 4% | 55% | 79% (active) | 6% | 68% | 84.5% (active) | 5% | 77% (active) | 74% (active) | 1% | 47% | 89.5% (active)
COc1ccccc1C(=O)c1ccc2ccccc2c1 | -3% | 71% (active) | 47.2% | -10% | 85% (active) | 73% (active) | 0% | 83% (active) | 61.8% | -6% | 9% | -17.1% | 3% | 74% (active) | 83.6% (active) | -15% | 55% | 42.3%
